Laboratory results: PubChem BioAssay AID504635 (The Scripps Research Institute Molecular Screening Center, 2011)
This is one part of the list. The source made the active and inactive calls. Cut-off read from the data, not from the text of the source: active = inhibition above about 18%; inactive = the rest.

Molecular target: Troponin I, cardiac muscle (Homo sapiens) + Troponin T, cardiac muscle (Homo sapiens) + Troponin C, slow skeletal and cardiac muscles (Homo sapiens) (UniProt P19429+P45379+P63316)
Experiment: cardiac RTF calcium sensitivity inhibitors, confirmation, biochemical, fluorescence readout (AID 504635)
Details: reconstituted cardiac thin filaments, at 7.15 µM, stronger effect = higher value

| Structure (SMILES) | inhibition |
| --- | --- |
| COC(=O)c1cccc(N(CC(=O)NCC2CCCO2)C(=O)CCC(=O)Nc2cc(C)on2)c1 (stereo not given) | -2.6% (inactive) |
| COc1ccc(NC(=O)CC2COc3ccccc3O2)c(OC)c1 (stereo not given) | -2.46% (inactive) |
| Cc1cccc(N(C(=O)Cc2cccs2)C(C(=O)NC2CCCC2)c2ccsc2)c1 (stereo not given) | -3.11% (inactive) |
| COc1cc(OC)cc(C(=O)NCC(=O)OCc2csc(-c3ccccc3)n2)c1 | 2.35% (inactive) |
| C/C(=N\NC(=O)C(N)=O)c1ccc2c(c1)OCCO2 | -2.4% (inactive) |
| COc1cccc(CNC(=O)C(=O)NCCC2CCCCN2S(=O)(=O)c2ccc(C)cc2)c1 (stereo not given) | -4.1% (inactive) |
| Cc1ccc(NC(=O)NC2CCCCC2)cc1S(=O)(=O)N1CCOCC1 | -0.15% (inactive) |
| Cc1ccc(S(=O)(=O)N(CC(=O)Nc2cccc([N+](=O)[O-])c2)Cc2ccc(Cl)cc2)cc1 | -1.82% (inactive) |
| Cc1cc(NC(=O)CCC(=O)N(CC(=O)NCC2CCCO2)c2ccccc2)no1 (stereo not given) | -4.68% (inactive) |
| O=c1ccc2c(-c3ccccc3S(=O)(=O)O)c3ccc(O)c(O)c3oc-2c1O | 154% (active) |
| C=CCNC(=O)COC(=O)c1ccccc1C(=O)N(C)C1CCCCC1 | 0.72% (inactive) |
| O=C(O)c1cccc(S(=O)(=O)Nc2ccc(O)cc2Sc2nc3ccccc3s2)c1 | -6.09% (inactive) |
| CCCCn1c(=O)c(C(C)=O)c(O)c2ccccc21 | -4.91% (inactive) |
| CC1CCCC(NC(=O)COC(=O)[C@@H]2CC(O)CN2S(=O)(=O)c2ccc3c(c2)OCCO3)C1C (stereo not given in full) | -1.77% (inactive) |
| COC(=O)CCc1sc(Nc2ccc(Br)cc2)nc1-c1ccc(OC)cc1 | 1.8% (inactive) |
